Measurements: PubChem BioAssay (EPA / NIEHS)
Active and inactive are the calls of the source. How the source made its calls: active means hit-call score of the fitted dose curve at least 0.9, where 1 is the maximum; inactive means score below 0.9.

Legend:
[1] = read-out: Interleukin-8 (IL8), CXCL8 (gene 3576); assay: BSK_CASM3C_IL8: BioMAP Diversity Plus: CASM3C Assay for Interleukin-8 (IL8) Biomarker Activity (AID 2283042); details: primary human coronary artery smooth muscle cells; actives raise or lower the signal;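 further: IL-8 protein level quantified by ELISA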
[2] = read-out: Human Leukocyte Antigen - DR isotype (HLADR), HLA-DRA (gene 3122); assay: BSK_CASM3C_HLADR: BioMAP Diversity Plus: CASM3C Assay for Human Leukocyte Antigen - DR isotype (HLADR) Biomarker Activity (AID 2283043); details: primary human coronary artery smooth muscle cells; actives raise or lower the signal;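 further: cell-surface HLA-DR protein level quantified by ELISA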
[3] = read-out: Macrophage colony-stimulating factor (MCSF), CSF1 (gene 1435); assay: BSK_CASM3C_MCSF: BioMAP Diversity Plus: CASM3C Assay for Macrophage colony-stimulating factor (MCSF) Biomarker Activity (AID 2283044); details: primary human coronary artery smooth muscle cells; actives raise or lower the signal;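 further: M-CSF protein amount quantified by ELISA after 24 h exposure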
[4] = read-out: Low-density lipoprotein receptor (LDLR), LDLR (gene 3949); assay: BSK_CASM3C_LDLR: BioMAP Diversity Plus: CASM3C Assay for Low-density lipoprotein receptor (LDLR) Biomarker Activity (AID 2283045); details: primary human coronary artery smooth muscle cells; actives raise or lower the signal;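 further: LDLR protein level on the cell surface quantified by ELISA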
[5] = read-out: Monocyte Chemoattractant Protein-1 (MCP1), CCL2 (gene 6347); assay: BSK_CASM3C_MCP1: BioMAP Diversity Plus: CASM3C Assay for Monocyte Chemoattractant Protein-1 (MCP1) Biomarker Activity (AID 2283046); details: primary human coronary artery smooth muscle cells; actives raise or lower the signal;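 further: MCP-1 level quantified by ELISA 24 h after dosing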
[6] = BSK_CASM3C_Proliferation: Cell Proliferation Assessment in the BioMAP Diversity Plus: CASM3C Assay (AID 2283047); details: primary human coronary artery smooth muscle cells;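 further: sulforhodamine B total protein stain as relative cell number at 560 nm; sub-confluent cells exposed 48 h before staining; fitted both ways against DMSO so gain or loss of cell number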
[7] = read-out: Monokine induced gamma interferon (MIG), CXCL9 (gene 4283); assay: BSK_CASM3C_MIG: BioMAP Diversity Plus: CASM3C Assay for Monokine induced gamma interferon (MIG) Biomarker Activity (AID 2283048); details: primary human coronary artery smooth muscle cells; actives raise or lower the signal;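 further: MIG protein level measured by ELISA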
[8] = read-out: serum amyloid A (SAA), SAA1 (gene 6288); assay: BSK_CASM3C_SAA: BioMAP Diversity Plus: CASM3C Assay for serum amyloid A (SAA) Biomarker Activity (AID 2283049); details: primary human coronary artery smooth muscle cells; actives raise or lower the signal;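 further: SAA protein level quantified by ELISA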
[9] = BSK_CASM3C_SRB: Viability Assessment in the BioMAP Diversity Plus: CASM3C Assay (AID 2283050); details: primary human coronary artery smooth muscle cells;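 further: total protein by SRB staining as cytotoxicity measure in parallel cultures; cells exposed to compound for 24 h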
[10] = read-out: Thrombomodulin, THBD (gene 7056); assay: BSK_CASM3C_Thrombomodulin: BioMAP Diversity Plus: CASM3C Assay for Thrombomodulin Biomarker Activity (AID 2283051); details: primary human coronary artery smooth muscle cells; actives raise or lower the signal;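 further: thrombomodulin protein level measured by ELISA 24 h after dosing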
[11] = read-out: Tissue Factor, F3 (gene 2152); assay: BSK_CASM3C_TissueFactor: BioMAP Diversity Plus: CASM3C Assay for Tissue Factor Biomarker Activity (AID 2283052); details: primary human coronary artery smooth muscle cells; actives raise or lower the signal;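 further: cell surface tissue factor protein level read by ELISA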
[12] = read-out: Interferon-gamma inducible Protein 10 (IP10), CXCL10 (gene 3627); assay: BSK_hDFCGF_IP10: BioMAP Diversity Plus: hDFCGF Assay for Interferon-gamma inducible Protein 10 (IP10) Biomarker Activity (AID 2283053); details: primary human foreskin fibroblasts; actives raise or lower the signal
Method in brief: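 IP-10 levels, quantified by ELISA, are taken from human foreskin fibroblast cultures 24 h after chemical treatment, with DMSO serving as negative control and baseline for bidirectional analysis.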

[13] = read-out: Urokinase-type plasminogen activator receptor (uPAR), PLAUR (gene 5329); assay: BSK_CASM3C_uPAR: BioMAP Diversity Plus: CASM3C Assay for Urokinase-type plasminogen activator receptor (uPAR) Biomarker Activity (AID 2283054); details: primary human coronary artery smooth muscle cells; actives raise or lower the signal;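 further: cell-surface uPAR protein level quantified by ELISA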
[14] = read-out: Vascular cell adhesion molecule 1 (VCAM1), VCAM1 (gene 7412); assay: BSK_CASM3C_VCAM1: BioMAP Diversity Plus: CASM3C Assay for Vascular cell adhesion molecule 1 (VCAM1) Biomarker Activity (AID 2283055); details: primary human coronary artery smooth muscle cells; actives raise or lower the signal;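 further: VCAM-1 protein level quantified by ELISA on the cells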
[15] = read-out: Collagen III, COL3A1 (gene 1281); assay: BSK_hDFCGF_CollagenIII: BioMAP Diversity Plus: hDFCGF Assay for Collagen III Biomarker Activity (AID 2283056); details: primary human foreskin fibroblasts; actives raise or lower the signal
Method in brief: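 ELISA readout of Collagen III in human dermal (foreskin) fibroblasts, taken 24 h post-treatment. Gain or loss relative to DMSO vehicle fitted in both directions.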

[16] = read-out: Epidermal growth factor receptor (EGFR), EGFR (gene 1956); assay: BSK_hDFCGF_EGFR: BioMAP Diversity Plus: hDFCGF Assay for Epidermal growth factor receptor (EGFR) Biomarker Activity (AID 2283057); details: primary human foreskin fibroblasts; actives raise or lower the signal
Method in brief: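 Measured by ELISA: EGFR levels on primary human foreskin fibroblasts 24 h after chemical treatment, analysed relative to DMSO with bidirectional fitting.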

[17] = read-out: Interleukin-8 (IL8), CXCL8 (gene 3576); assay: BSK_hDFCGF_IL8: BioMAP Diversity Plus: hDFCGF Assay for Interleukin-8 (IL8) Biomarker Activity (AID 2283058); details: primary human foreskin fibroblasts; actives raise or lower the signal
Method in brief: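 IL-8 levels read by ELISA at 24 hours after dosing human skin fibroblast cultures. Parallel SRB staining assessed overt cytotoxicity, and gain or loss of signal was fitted against DMSO control.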

[18] = BSK_hDFCGF_Proliferation: Cell Proliferation Assessment in the BioMAP Diversity Plus: hDFCGF Assay (AID 2283059); details: primary human foreskin fibroblasts;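 further: curves fitted for both rise and fall of signal versus DMSO baseline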
Method in brief: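 Total protein read at 560 nm after 0.1% SRB staining of TCA-fixed human skin fibroblasts, […]. Activity is fitted in both directions relative to DMSO as baseline.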

[19] = read-out: Macrophage colony-stimulating factor (MCSF), CSF1 (gene 1435); assay: BSK_hDFCGF_MCSF: BioMAP Diversity Plus: hDFCGF Assay for Macrophage colony-stimulating factor (MCSF) Biomarker Activity (AID 2283060); details: primary human foreskin fibroblasts; actives raise or lower the signal
Method in brief: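 M-CSF levels read by ELISA at 24 h post-dosing in human skin fibroblasts. Parallel cultures stained with SRB assessed cytotoxicity at the same time point; response fitted in both directions against the DMSO baseline.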

[20] = BSK_hDFCGF_SRB: Viability Assessment in the BioMAP Diversity Plus: hDFCGF Assay (AID 2283061); details: primary human foreskin fibroblasts;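 further: cells exposed to compound for 24 h before the read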
Method in brief: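 Viability was read as total protein: after 10% TCA fixation, wells were stained with 0.1% sulforhodamine B and read at 560 nm. Primary human foreskin fibroblasts were dosed for 24 h, with bidirectional fitting versus DMSO.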

Measured: AC50

COC(=O)CCCCC(=O)OC
inactive: all assays above

CN1CCN(c2ccccc2/C=C2\SCCN(c3ccc(Cl)c(Cl)c3)C2=O)CC1
active: [4] 2.95 µM | [6] 20 µM | [9] 20 µM | [12] 30.7 µM | [15] 13.7 µM | [17] 32.3 µM | [18] 5.54 µM | [19] 23.5 µM | [20] 28.3 µM
inactive: all other assays above

CC(C)(C)c1cccc(C(C)(C)C)c1O
active: [11] 20 µM | [12] 37.8 µM | [15] 35.9 µM | [17] 36.8 µM | [18] 35 µM | [19] 31 µM | [20] 35.7 µM
inactive: all other assays above

CC1=C(/C=C/C(C)=C/C=C/C(C)=C/C(=O)O)C(C)(C)CCC1
active: [2] 26.3 µM | [6] 20 µM | [10] 8.15 µM | [12] 30.2 µM | [14] 20 µM | [15] 15 µM | [17] 38.9 µM | [18] 7.76 µM | [19] 25.2 µM | [20] 34.5 µM
inactive: [1] | [3] | [4] | [5] | [7] | [8] | [11] | [13] | [16]

CCC(C)(C)C1CCC(O)CC1 (centres undefined)
inactive: all assays above

CC(C)CCCCCCOC(=O)CCCCC(=O)OCCCCCCC(C)C
inactive: all assays above

N#C[C@@H]1CC(F)(F)CN1C(=O)CNC1CC2CCC(C1)N2c1ncccn1 (some centres undefined)
inactive: all assays above

CCCCC(CC)COC(=O)CCCCC(=O)OCC(CC)CCCC (centres undefined)
inactive: all assays above

NCC(F)(F)C(F)(F)C(F)(F)C(F)(F)C(F)(F)C(F)(F)C(F)(F)F
inactive: all assays above

CCOC(=O)CC(O)(CC(=O)OCC)C(=O)OCC
inactive: all assays above

CCCCCCCCCCCCN1CCCC1=O
active: [6] 32.7 µM | [9] 27.4 µM | [10] 27.9 µM | [12] 30.9 µM | [15] 14.4 µM | [17] 34.6 µM | [18] 14.6 µM | [19] 31 µM | [20] 34 µM
inactive: all other assays above

c1ccc2cc3c(ccc4ccccc43)cc2c1
active: [6] 3.12 µM | [10] 2.24 µM
inactive: all other assays above
